High-throughput results (PubChem BioAssay)
Mtb betalactam: beta-lactam sensitization of Mtb H37Rv; M. tuberculosis H37Rv growth with meropenem, percent inhibition; inhibition, % at 25 µM; hit rate 0.27% among 330,000; AID 434955;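 also: growth measured after seven days incubation then overnight dye step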
FBA Mtb inh: inhibits M. tuberculosis FBA enzyme; purified M. tuberculosis FBA, fluorescence read-out; inhibition, % at 1 µM; hit rate 2.3% among 360,000; AID 588726; in the data active = inhibition above about 27%
RecA intein inh: blocks M. tuberculosis RecA intein splicing; P9WHJ3; cell-free RecA intein splicing, fluorescence; inhibition, % (no concentration beside the values); hit rate 0.75% among 290,000; in the data active = inhibition above about 30%
Rv3671c protease: Rv3671c (M. tuberculosis) protease inhibition; inhibition, % at 5.96 µM; AID 2606; hit rate 0.048% among 320,000; P9WHR9; in the data active = inhibition above about 38%;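 also: extracellular domain of Rv3671c used as enzyme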
Target sequence (P9WHR9 whole entry, looked up, the tested form may be a part): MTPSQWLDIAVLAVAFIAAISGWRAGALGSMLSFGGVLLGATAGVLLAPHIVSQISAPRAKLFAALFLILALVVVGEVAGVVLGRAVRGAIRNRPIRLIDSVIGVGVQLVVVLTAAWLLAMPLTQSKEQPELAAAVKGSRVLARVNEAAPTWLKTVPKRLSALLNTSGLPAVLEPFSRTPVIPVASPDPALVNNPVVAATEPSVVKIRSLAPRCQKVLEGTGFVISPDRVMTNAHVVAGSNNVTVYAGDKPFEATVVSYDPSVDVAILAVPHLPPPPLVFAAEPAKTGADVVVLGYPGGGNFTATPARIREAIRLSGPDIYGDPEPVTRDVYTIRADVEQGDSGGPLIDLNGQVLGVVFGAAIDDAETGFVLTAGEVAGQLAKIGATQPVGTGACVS
UGM FP inh: Mtb UDP-galactopyranose mutase inhibition | AID 504406 | inhibition, % at 10 µM | P9WIQ1 | purified UGM, fluorescence polarization probe displacement | hit rate 0.06% among 320,000; in the data active = inhibition above about 10%, passing the limit was not always enough
GDH-TPI counter-1: counter-screen for M. tuberculosis FBA inhibitors: GDH-TPI coupled enzymes; GDH-TPI coupled enzyme counterscreen, NADH absorbance; inhibition, % at 4.8 µM; AID 588335; hit rate 1.2% among 360,000; in the data active = inhibition above about 30%
Mtb FBA confirm: Mtb FBA inhibition, confirmed | shares compounds with FBA Mtb inh | purified M. tuberculosis FBA, fluorescence read-out | inhibition, % at 1 µM | hit rate 78% among 5,600 | AID 651616; in the data active = inhibition above about 27%
GDH-TPI counter-2: counter-screen for M. tuberculosis FBA inhibitors: GDH-TPI coupled enzyme inhibition | shares compounds with FBA Mtb inh | GDH-TPI coupled enzyme counterscreen, fluorescence | inhibition, % at 1 µM | AID 652141 | hit rate 81% among 5,600; in the data active = inhibition above about 10%
GDH-TPI dose: GDH-TPI dose response counter-screen for Mtb FBA; shares compounds with FBA Mtb inh; GDH-TPI coupled enzyme assay, fluorescence, artifact counterscreen; IC50, µM; hit rate 79% among 170; AID 652145
Hits are given with their value; 0 = inactive; - = no result given; + = active, no number. An excerpt weighted towards active compounds, which were near 4% of everything screened. Unless noted, no rule for the calls is given here.

SMILES	Mtb betalactam	FBA Mtb inh	RecA intein inh	Rv3671c protease	UGM FP inh	GDH-TPI counter-1	Mtb FBA confirm	GDH-TPI counter-2	others
CN1C(=O)C(=O)/C(=C(/O)c2ccccc2)C1c1ccc([N+](=O)[O-])cc1 (stereo unspecified)	0	0	-	0	0	0	-	-
CCN(CC)C(=O)[C@H]1C[C@H](CC(=O)NCCN2CCOCC2)C(=O)N2CCc3c([nH]c4cc(-c5ccco5)ccc34)[C@]12C	-	50	-	-	-	0	65	39
Cc1[nH][nH]c(=O)c1C	0	0	-	0	0	0	-	-
Cc1nc(C(=O)NCCCO)cc2c1[nH]c1ccccc12	0	0	0	0	0	0	-	-
COC(=O)c1cc(=O)nc2sc(-c3cccs3)nn12	0	34.8	0	0	0	0	0	0
N#Cc1c(-c2ccco2)cc(-c2ccccc2)[nH]c1=O	0	78	0	0	0	0	80	68
CC(NC(=O)c1ccccc1)C(=O)N/N=C/c1cccc([N+](=O)[O-])c1 (stereo unspecified)	0	0	0	0	0	0	-	-
COc1c(C)cc(C(O)c2ncc(-c3cccc4ccccc34)[nH]2)cc1C (stereo unspecified)	-	35.2	-	-	-	0	+	+
CC(=O)N(c1ccccc1C)C1CCCC1	0	0	0	0	0	0	-	-
CCOc1cc2c(C#N)c(N3CCCCC3)nc(N)c2c(N)n1	0	28	0	0	0	0	84	53
CC(C)(C)c1nnc(NS(=O)(=O)c2ccc(F)cc2)s1	-	0	-	-	-	0	-	-
Cn1c(=O)c(-c2ccccc2)nn2c3ccccc3nc12	0	0	0	0	0	0	-	-
Cc1ccc2c(c1)sc1nc(=O)ccn12	0	0	-	0	0	0	-	-
COc1ccc(-c2cc3ccccc3n2CC(O)CN2CCN(CCO)CC2)cc1 (stereo unspecified)	0	32.6	-	0	0	0	0	0
CCn1c(C(=O)O)c(CC(=O)Nc2cccc(C(F)(F)F)c2)c2ccccc21	0	0	0	0	0	0	-	-
Cc1ccc(Nc2nnc(-c3ccccc3N)o2)cc1C	0	49	0	0	0	0	0	0	GDH-TPI dose=3.1
C[C@]12c3[nH]c4cc(-c5ccco5)ccc4c3CCN1C(=O)[C@@H](CC(=O)NCCN1CCOCC1)C[C@@H]2C(=O)N1CCOCC1	-	46.4	-	-	-	0	+	+
Oc1c(Cl)cc(Cl)cc1/C=N/NC(=S)NC1CC2C=CC1C2 (stereo unspecified)	0	35	0	0	0	0	59	57
COc1ccccc1Oc1ccc(Oc2ccccc2OC)cc1	0	0	0	0	-	0	-	-
COc1ccc2c(C)cc(=O)oc2c1	-	54.7	-	-	-	0	90.9	61.1
CN1CCN(c2cc(-c3ccccc3)nc3cc(-c4ccc(F)cc4)nn23)CC1	0	0	0	0	0	0	-	-
COc1ccc(/C=C/c2c(-c3ccc(OC)cc3)oc3cccnc23)cc1	0	41.1	0	0	0	0	0	0
CC1(C)CC(=O)c2cc(OCC(=O)N3CCCCCC3)ccc2O1	-	46.3	0	0	0	0	88.1	95.0
CC1(C)CC(=O)c2cc(OCC(=O)N3CCN(Cc4ccccc4)CC3)ccc2O1	0	0	0	0	0	0	-	-
O=C1OC(O)c2cccc3cccc1c23 (stereo unspecified)	-	0	-	-	-	0	-	-
CCCN(CC(=O)Nc1ccc(Cl)cc1Cl)C(=O)/C=C/c1cc(OC)ccc1OC	0	28	0	0	0	0	0	0
Cc1cc(C)c2cc(C#N)c(NCCCNC(=O)CCC(=O)O)nc2c1	0	42	0	0	0	0	44	36
O=c1[nH]c2ccccc2cc1CN(CC1CCCO1)S(=O)(=O)c1ccc(Cl)cc1 (stereo unspecified)	0	0	0	0	0	0	-	-
Cc1ccc(-c2nn(-c3ccccc3)cc2CO)o1	0	32.6	0	0	0	0	75.9	53.8
CCC(=O)NC(c1cccs1)c1cc(Cl)c2ccccc2c1O (stereo unspecified)	0	39.2	-	0	0	0	116.5	79.8
